According to PubChem BioAssay (EPA / NIEHS):
Records with an inconclusive call do not appear. Active and inactive are the calls of the source. The calls were made as follows, unless noted: active = hit-call score of the fitted dose curve at least 0.9, where 1 is the maximum; inactive = score below 0.9.

Assays:
[1] = test system: DIO1 (gene 1733); experiment: CCTE_GLTED_hDIO1: CCTE's human Deiodinase 1 (DIO1) Inhibition Assay, Great Lakes Toxicology and Ecology Division (GLTED) Lab (AID 2283987; active = hit-call score of the fitted dose curve at least 0.9, where 1 is the maximum;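 also: isolated human DIO1 enzyme in a cell-free setup rather than cells; enzyme activity read as free iodide liberated from substrate via Sandell-Kolthoff colorimetry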)
Summary of the method: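 Cell-free hDIO1 assay, triplicate plates. Absorbance of the Sandell-Kolthoff reaction reports enzyme-liberated iodide; iodinated chemicals or nitrite, iron and thiocyanate may interfere.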

[2] = target: Nucleoli Translocation, AR (gene 367) (UniProt P10275); experiment: UPITT_HCI_U2OS_AR_TIF2_Nucleoli_Antagonist: University of Pittsburgh U2OS Androgen Receptor-Transcriptional Intermediary Factor 2 (AR-TIF2) Antagonism High Content Imaging Assay for Nucleoli Translocation (AID 2283997; active = hit-call score of the fitted dose curve at least 0.9, where 1 is the maximum)
Chain of Nucleoli Translocation, AR (gene 367) (P10275 whole entry, looked up): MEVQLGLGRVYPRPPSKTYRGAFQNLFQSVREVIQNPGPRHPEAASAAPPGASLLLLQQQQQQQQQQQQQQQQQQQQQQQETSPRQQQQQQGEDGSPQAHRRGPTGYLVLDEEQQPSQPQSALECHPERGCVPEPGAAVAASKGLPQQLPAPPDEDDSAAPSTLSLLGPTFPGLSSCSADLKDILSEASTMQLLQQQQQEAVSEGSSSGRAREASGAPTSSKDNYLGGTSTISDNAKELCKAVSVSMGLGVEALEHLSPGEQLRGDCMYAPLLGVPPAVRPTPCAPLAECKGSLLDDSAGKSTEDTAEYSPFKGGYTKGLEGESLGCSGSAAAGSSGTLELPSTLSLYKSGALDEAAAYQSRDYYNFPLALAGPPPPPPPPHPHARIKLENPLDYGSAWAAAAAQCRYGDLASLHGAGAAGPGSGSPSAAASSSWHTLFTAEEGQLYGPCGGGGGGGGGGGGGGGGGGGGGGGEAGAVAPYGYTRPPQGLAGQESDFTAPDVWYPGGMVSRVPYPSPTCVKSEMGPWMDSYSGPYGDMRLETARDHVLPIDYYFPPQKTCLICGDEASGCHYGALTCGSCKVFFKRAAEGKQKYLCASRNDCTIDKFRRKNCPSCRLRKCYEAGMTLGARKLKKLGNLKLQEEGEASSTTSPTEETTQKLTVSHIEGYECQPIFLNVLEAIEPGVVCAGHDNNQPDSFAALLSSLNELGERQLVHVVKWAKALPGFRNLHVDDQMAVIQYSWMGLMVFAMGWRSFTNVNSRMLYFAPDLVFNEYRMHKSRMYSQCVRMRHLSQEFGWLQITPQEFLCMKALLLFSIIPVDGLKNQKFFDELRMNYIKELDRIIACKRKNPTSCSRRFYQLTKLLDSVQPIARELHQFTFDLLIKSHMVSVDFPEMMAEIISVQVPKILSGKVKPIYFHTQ
Summary of the method: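 U2OS cells expressing RFP-tagged human AR and GFP-tagged TIF2 were imaged by high-content fluorescence microscopy for red AR signal in the nucleolar region. Compounds were screened at 20 uM final (0.2% DMSO), with activity fitted relative to DHT as baseline.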

[3] = target: Nucleoli Translocation, AR (gene 367) (UniProt P10275); experiment: UPITT_HCI_U2OS_AR_TIF2_Nucleoli_Agonist: University of Pittsburgh U2OS Androgen Receptor-Transcriptional Intermediary Factor 2 (AR-TIF2) Agonism High Content Imaging Assay for Nucleoli Translocation (AID 2283998; active = hit-call score of the fitted dose curve at least 0.9, where 1 is the maximum)
Summary of the method: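 Red-tagged human androgen receptor co-expressed with GFP-tagged TIF2 serves as the binding reporter. Primary testing used 20 uM final (0.2% DMSO); follow-up dose response covered 0.195 to 50 uM final (0.5% DMSO).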

[4] = target: Ratio of Nucleoli Translocation and Cytoplasm, AR (gene 367) (UniProt P10275); experiment: UPITT_HCI_U2OS_AR_TIF2_Nucleoli_Cytoplasm_Ratio_Antagonist: University of Pittsburgh U2OS Androgen Receptor-Transcriptional Intermediary Factor 2 (AR-TIF2) Antagonism High Content Imaging Assay for Ratio of Nucleoli Translocation and Cytoplasm (AID 2283999; active = hit-call score of the fitted dose curve at least 0.9, where 1 is the maximum;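 also: antagonists lower the DHT-driven ratio of nucleolar to cytoplasmic red signal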)
Chain of Ratio of Nucleoli Translocation and Cytoplasm, AR (gene 367) (P10275 whole entry, looked up): as above
Summary of the method: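 U2OS cells expressing RFP-tagged human AR and GFP-tagged TIF2; compounds tested at 20 uM final (0.2% DMSO) in primary screen, 0.195–50 uM (0.5% DMSO) for concentration response. Readout: nucleolar-to-cytoplasmic red fluorescence ratio by high-content imaging, fitted relative to DHT.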

[5] = target: Ratio of Nucleoli Translocation and Cytoplasm, AR (gene 367) (UniProt P10275); experiment: UPITT_HCI_U2OS_AR_TIF2_Nucleoli_Cytoplasm_Ratio_Agonist: University of Pittsburgh U2OS Androgen Receptor-Transcriptional Intermediary Factor 2 (AR-TIF2) Agonism High Content Imaging Assay for Ratio of Nucleoli Translocation and Cytoplasm (AID 2284000; active = hit-call score of the fitted dose curve at least 0.9, where 1 is the maximum;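 also: hits raise the red nucleolar to cytoplasm ratio above vehicle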)
Summary of the method: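 U2OS cells expressing RFP-tagged human AR and GFP-tagged TIF2 were imaged by high-content fluorescence microscopy. The endpoint is the ratio of nucleolar to cytoplasmic red fluorescence, fitted for gain of signal relative to DMSO. Concentration-response spanned 0.195 to 50 uM final (0.5% DMSO).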

[6] = target: PGR (gene 5241) (UniProt P06401); experiment: TOX21_PR_LUC_Followup_Antagonist: Tox21 HEK293 Progesterone Receptor (PR) Antagonism Luciferase Follow-Up Assay (AID 2283938; active = hit-call score of the fitted dose curve at least 0.9, where 1 is the maximum;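 also: curve fitted upward as signal gain over DMSO baseline despite antagonist label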)
Chain of PGR (gene 5241) (P06401 whole entry, looked up): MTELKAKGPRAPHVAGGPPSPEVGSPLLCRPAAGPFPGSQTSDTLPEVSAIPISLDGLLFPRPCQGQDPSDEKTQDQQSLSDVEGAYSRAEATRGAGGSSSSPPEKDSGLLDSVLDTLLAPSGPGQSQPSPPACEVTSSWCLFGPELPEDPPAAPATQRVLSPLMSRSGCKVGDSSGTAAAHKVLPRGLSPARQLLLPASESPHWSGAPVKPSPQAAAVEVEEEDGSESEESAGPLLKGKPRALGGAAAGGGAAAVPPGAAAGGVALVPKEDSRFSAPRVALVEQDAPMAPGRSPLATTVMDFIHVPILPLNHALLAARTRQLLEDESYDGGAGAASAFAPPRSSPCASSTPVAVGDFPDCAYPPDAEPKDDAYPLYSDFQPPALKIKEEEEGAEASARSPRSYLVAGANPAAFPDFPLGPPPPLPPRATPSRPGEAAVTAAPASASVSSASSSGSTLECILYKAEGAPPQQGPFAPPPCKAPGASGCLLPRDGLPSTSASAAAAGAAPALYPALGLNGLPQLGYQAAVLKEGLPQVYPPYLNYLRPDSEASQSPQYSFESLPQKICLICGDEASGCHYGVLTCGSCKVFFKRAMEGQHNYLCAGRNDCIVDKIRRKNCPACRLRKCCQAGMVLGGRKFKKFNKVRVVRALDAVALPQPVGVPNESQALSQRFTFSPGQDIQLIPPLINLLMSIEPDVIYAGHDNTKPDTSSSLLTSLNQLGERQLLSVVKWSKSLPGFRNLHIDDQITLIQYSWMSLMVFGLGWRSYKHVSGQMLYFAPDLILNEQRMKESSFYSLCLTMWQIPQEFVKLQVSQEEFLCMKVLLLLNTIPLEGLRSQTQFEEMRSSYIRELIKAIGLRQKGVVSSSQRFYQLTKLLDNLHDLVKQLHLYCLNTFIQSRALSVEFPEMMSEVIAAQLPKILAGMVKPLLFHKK
Summary of the method: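 A follow-up to the PR bla screen using HEK293-PR-A-luc cells, multiplexed with cell viability to flag cytotoxicity. Reporter luminescence after 16 h compound exposure was analysed relative to DMSO.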

[7] = TOX21_PR_LUC_Followup_Antagonist_viability: Viability Assessment in the Tox21 HEK293 Progesterone Receptor (PR) Antagonism Luciferase Follow-Up Assay (AID 2283940; active = hit-call score of the fitted dose curve at least 0.9, where 1 is the maximum)
Summary of the method: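 HEK293-PR-A-luc cells, precultured 5 days in assay medium with 10% charcoal-stripped FBS, were seeded at 3,000 cells/well, treated with compounds in DMSO for 16 h at 37C, and viability was read as cellular ATP by CellTiter-Glo luminescence.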

[8] = TOX21_PR_LUC_Followup_Agonist_viability: Viability Assessment in the Tox21 HEK293 Progesterone Receptor (PR) Agonism Luciferase Follow-Up Assay (AID 2283941; active = hit-call score of the fitted dose curve at least 0.9, where 1 is the maximum;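 also: loss of signal means cytotoxicity so actives lower viability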)
Summary of the method: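 HEK293-PR-A-luc cells, pre-cultured 5 days in 10% charcoal-stripped FBS, were seeded at 3,000 cells/well, rested 5 h at 37C, then given compound in DMSO for 16 h at 37C. Cellular ATP was read by CellTiter-Glo luminescence; signal loss indicates cytotoxicity.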

[9] = CCTE_Harrill_HTTr_Viability_MCF7: CCTE's 6-hour Cell Viability Assessment for the High-Throughput Transcriptomics (HTTr) Platform, in MCF-7 cells cultured in DMEM + 10% fetal bovine serum, Harrill Lab (AID 2284010)
Summary of the method: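 Membrane integrity was scored by high-content imaging of propidium iodide dye exclusion after a 6 h exposure across an eight-point dilution series. Data were fitted bidirectionally relative to DMSO as negative control and baseline.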

[10] = CCTE_Harrill_HTTr_Apoptosis_MCF7: CCTE's 6-hour Apoptosis Assessment for the High-Throughput Transcriptomics (HTTr) Platform, in MCF-7 cells cultured in DMEM + 10% fetal bovine serum, Harrill Lab (AID 2284011)
Summary of the method: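 Cells are dosed with test chemicals at eight concentrations and imaged 6 hours later for caspase-3/7 activity using a green fluorogenic detection reagent. Activity is fitted in both directions against DMSO controls.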

[11] = target: Thyroid hormone receptor alpha (Rattus norvegicus) + Thyroid hormone receptor beta (Rattus norvegicus) (UniProt P18113+P63059); experiment: TOX21_TR_LUC_GH3_Agonist_Followup: Tox21 GH3 Thyroid Hormone Receptor Agonism Luciferase Follow-Up Assay (AID 2283939; active = hit-call score of the fitted dose curve at least 0.9, where 1 is the maximum)
Chain of Thyroid hormone receptor alpha (Rattus norvegicus) + Thyroid hormone receptor beta (Rattus norvegicus) (P63059 whole entry, looked up): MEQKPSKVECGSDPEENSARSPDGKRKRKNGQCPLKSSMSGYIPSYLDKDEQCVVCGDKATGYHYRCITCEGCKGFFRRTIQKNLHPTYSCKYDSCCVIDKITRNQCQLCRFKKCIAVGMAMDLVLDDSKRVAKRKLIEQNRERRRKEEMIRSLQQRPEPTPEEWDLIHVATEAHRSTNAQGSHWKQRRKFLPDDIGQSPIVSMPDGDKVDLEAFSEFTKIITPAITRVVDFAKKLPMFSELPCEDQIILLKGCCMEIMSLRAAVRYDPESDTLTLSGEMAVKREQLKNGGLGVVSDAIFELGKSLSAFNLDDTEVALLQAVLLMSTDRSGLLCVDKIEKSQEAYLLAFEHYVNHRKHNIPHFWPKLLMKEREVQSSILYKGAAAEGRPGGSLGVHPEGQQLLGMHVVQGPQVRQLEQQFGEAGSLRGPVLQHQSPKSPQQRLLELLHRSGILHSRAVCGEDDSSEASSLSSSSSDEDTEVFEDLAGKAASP
Chain of Thyroid hormone receptor alpha (Rattus norvegicus) + Thyroid hormone receptor beta (Rattus norvegicus) (P18113 whole entry, looked up): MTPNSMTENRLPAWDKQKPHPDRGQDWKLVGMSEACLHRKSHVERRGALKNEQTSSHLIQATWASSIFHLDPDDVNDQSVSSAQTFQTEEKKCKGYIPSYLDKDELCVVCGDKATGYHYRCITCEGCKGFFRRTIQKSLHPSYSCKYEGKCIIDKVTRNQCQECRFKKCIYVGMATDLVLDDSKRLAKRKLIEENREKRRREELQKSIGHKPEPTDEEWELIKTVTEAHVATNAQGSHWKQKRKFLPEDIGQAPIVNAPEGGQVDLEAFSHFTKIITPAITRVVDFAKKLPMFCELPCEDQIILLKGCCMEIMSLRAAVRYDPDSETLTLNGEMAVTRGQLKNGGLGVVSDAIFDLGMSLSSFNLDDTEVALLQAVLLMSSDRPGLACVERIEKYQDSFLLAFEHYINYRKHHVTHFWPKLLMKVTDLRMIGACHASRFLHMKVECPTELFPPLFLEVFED
Summary of the method: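 Rat GH3 cells (1,500/well) in serum-free assay medium, treated with 15-point series, 92 uM to 5 nM final, for 24 h at 37C. Luciferase via ONE-Glo luminescence; gain of signal fitted against DMSO, T3 positive control.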

[12] = target: THRA (gene 7067) (UniProt P10827); experiment: TOX21_TRA_COA_Agonist_Followup_ratio: Tox21 Thyroid Hormone Receptor alpha Agonism through Coactivator Recruitment Follow-Up Assay, Ratio (AID 2283948)
Chain of THRA (gene 7067) (P10827 whole entry, looked up, the tested form may be a part): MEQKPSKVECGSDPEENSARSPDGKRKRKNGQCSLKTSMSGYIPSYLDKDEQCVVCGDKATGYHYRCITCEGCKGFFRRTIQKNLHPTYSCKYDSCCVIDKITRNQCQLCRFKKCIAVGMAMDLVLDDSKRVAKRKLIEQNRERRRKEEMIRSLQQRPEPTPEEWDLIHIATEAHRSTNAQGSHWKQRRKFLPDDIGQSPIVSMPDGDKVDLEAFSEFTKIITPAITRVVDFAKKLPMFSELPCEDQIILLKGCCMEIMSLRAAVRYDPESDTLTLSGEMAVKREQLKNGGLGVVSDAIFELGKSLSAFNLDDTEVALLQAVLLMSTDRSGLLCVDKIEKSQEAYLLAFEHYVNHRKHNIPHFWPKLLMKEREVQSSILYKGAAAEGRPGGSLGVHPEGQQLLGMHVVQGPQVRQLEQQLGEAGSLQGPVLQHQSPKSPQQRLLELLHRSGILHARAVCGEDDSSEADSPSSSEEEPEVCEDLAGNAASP
Summary of the method: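 First, compound was incubated with 2.5 nM GST-TRα LBD in 0.10% BSA. Next, 200 nM fluorescein-SRC-2 and 2 nM Tb-anti-GST antibody were added. Finally, the 520:495 nm ratio was normalized to DMSO and T3 controls.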

[13] = target: THRB (gene 7068) (UniProt P10828); experiment: TOX21_TRB_BLA_Agonist_Followup_ratio: Tox21 Thyroid Hormone Receptor beta Agonism Beta-lactamase (BLA) Follow-Up Assay, Ratio (AID 2283954; active = hit-call score of the fitted dose curve at least 0.9, where 1 is the maximum)
Chain of THRB (gene 7068) (P10828 whole entry, looked up, the tested form may be a part): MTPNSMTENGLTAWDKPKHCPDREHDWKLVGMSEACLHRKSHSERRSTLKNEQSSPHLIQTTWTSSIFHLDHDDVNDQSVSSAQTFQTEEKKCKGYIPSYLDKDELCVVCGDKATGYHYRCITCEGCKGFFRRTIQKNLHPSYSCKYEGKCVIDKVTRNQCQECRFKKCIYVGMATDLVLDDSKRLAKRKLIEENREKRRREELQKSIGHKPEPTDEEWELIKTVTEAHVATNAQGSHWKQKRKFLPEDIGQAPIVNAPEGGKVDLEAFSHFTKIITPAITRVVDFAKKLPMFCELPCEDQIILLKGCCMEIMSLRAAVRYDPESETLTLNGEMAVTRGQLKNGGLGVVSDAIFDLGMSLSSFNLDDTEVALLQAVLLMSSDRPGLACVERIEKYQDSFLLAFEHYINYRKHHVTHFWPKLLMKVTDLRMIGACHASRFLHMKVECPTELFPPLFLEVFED
Summary of the method: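 Human TRβ LBD–GAL4 DBD fusion in GeneBLAzer UAS-bla HEK293T cells; 11 concentrations in triplicate, 18 h at 37°C/5% CO2, T3 as agonist control. CCF4-AM substrate 2 h at room temperature; 460:530 nm ratio fitted for gain of signal versus DMSO.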

[14] = target: THRB (gene 7068) (UniProt P10828); experiment: TOX21_TRB_COA_Agonist_Followup_ratio: Tox21 Thyroid Hormone Receptor beta Agonism through Coactivator Recruitment Follow-Up Assay, Ratio (AID 2283963)
Summary of the method: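 Agonism is measured as coactivator recruitment in a purified-protein TR-FRET format, using GST-TRβ LBD at 5.0 nM, fluorescein-SRC-2 peptide at 200 nM and Tb-labeled anti-GST antibody at 2 nM. Values are 520:495 nm ratios relative to DMSO (0%) and T3 (100%).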

[15] = target: Retinoic acid receptor RXR-alpha (Homo sapiens) (UniProt P19793); experiment: TOX21_TR_RXR_BLA_Agonist_Followup_ratio: Tox21 Thyroid Hormone Receptor beta Retinoid X Receptor alpha (RXRa) Agonism Beta-lactamase (BLA) Follow-Up Assay, Ratio (AID 2283968; active = hit-call score of the fitted dose curve at least 0.9, where 1 is the maximum)
Chain of Retinoic acid receptor RXR-alpha (Homo sapiens) (P19793 whole entry, looked up, the tested form may be a part): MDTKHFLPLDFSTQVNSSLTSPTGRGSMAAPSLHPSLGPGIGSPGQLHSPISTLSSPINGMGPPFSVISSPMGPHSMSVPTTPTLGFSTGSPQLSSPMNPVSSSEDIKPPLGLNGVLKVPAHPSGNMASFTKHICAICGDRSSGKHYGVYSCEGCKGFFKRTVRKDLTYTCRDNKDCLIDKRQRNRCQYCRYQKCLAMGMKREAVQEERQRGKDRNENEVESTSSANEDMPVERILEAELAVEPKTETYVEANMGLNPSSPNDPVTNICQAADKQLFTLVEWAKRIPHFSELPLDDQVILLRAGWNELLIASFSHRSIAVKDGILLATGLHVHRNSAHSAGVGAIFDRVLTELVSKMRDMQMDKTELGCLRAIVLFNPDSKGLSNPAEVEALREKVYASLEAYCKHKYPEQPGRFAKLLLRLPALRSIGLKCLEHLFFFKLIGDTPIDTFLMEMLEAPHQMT
Summary of the method: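 RXRa-UAS-bla HEK293T cells (GAL4 beta-lactamase reporter) were treated with compounds at 11 concentrations in triplicate for 16 h at 37C/5% CO2, then loaded with CCF4-AM substrate for 2 h at room temperature; activity is the 460:530 nm ratio versus DMSO baseline.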

[16] = TOX21_TR_RXR_BLA_Agonist_Followup_viability: Viability Assessment in the Tox21 Thyroid Hormone Receptor beta Retinoid X Receptor alpha (RXRa) Agonism Beta-lactamase (BLA) Follow-Up Assay (AID 2283970; active = hit-call score of the fitted dose curve at least 0.9, where 1 is the maximum)
Summary of the method: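 RXRa-UAS-bla HEK293T cells seeded at 2,500/well in phenol red-free DMEM with 2% charcoal-stripped FBS, exposed to compound 16h at 37C/5% CO2 in qHTS. Viability read by CellTiter-Glo ATP luminescence; bidirectional fitting against DMSO baseline, signal loss indicating cytotoxicity.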

[17] = CCTE_Shafer_MEA_acute_spike_number: CCTE's Neural Acute Assay for Total Number of Spikes, Shafer Lab (AID 2284008);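 as to AC50: curve fitted for decrease in spike count so AC50 reflects inhibitors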
Summary of the method: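 Cortical neurons from rat, matured to DIV 13 or 15 on microelectrode arrays, are recorded at 37 C before and during 40-min exposure to 0.03-40 uM compound. Wells need >/= 10 active electrodes.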

[18] = CCTE_Shafer_MEA_acute_firing_rate_mean: CCTE's Neural Acute Assay for Mean Firing Rate, Shafer Lab (AID 2284009);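 also: analyzed for loss of signal so actives lower firing rate relative to DMSO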
Summary of the method: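 Read-out: well-mean spike rate (spikes/recording length/electrodes), % change from 40 min pre-dose baseline to 40 min with compound. Rat cortical cultures, DIV 13 or 15, 37 C; 0.03-40 uM; DMSO as negative control.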

Measured: AC50

CCCCCCCCCCCCCCCC(=O)OC[C@H](O)[C@H]1OC(=O)C(O)=C1O
inactive: [2] | [3] | [4] | [5]
active: [1] 89.6 µM

CCCc1c(OCCCOc2ccc(OCC(=O)O)cc2)ccc(C(C)=O)c1O
inactive: [7] | [8] | [9] | [10]
active: [6] 63.6 µM

Cc1cccc(C)c1[N+](=O)[O-]
inactive: [11] | [12] | [13] | [14] | [15] | [16]

C[Si](O[Si](C)(C)C)O[Si](C)(C)C
inactive: [2]

CC(C)(COC(=O)c1ccccc1)COC(=O)c1ccccc1
inactive: [17] | [18]

O=Nc1ccc(Nc2ccccc2)cc1
active: [2] 2.56 µM | [4] 2.51 µM
inactive: [3] | [5] | [9] | [10]

O=C[C@@H](O)[C@H](O)[C@H](O)CO
inactive: [2] | [3] | [4] | [5]

CCC(=O)OCc1ccccc1
inactive: [17] | [18] | [9] | [10]

NCCNCCN
inactive: [17] | [18]

CCCCCCCCCCCCCC(=O)O
active: [1] 166 µM
inactive: [9] | [10]

CCCCCCCCC=O
inactive: [17] | [18] | [9] | [10]

CC(=O)OCCC(C)CC(C)(C)C (stereo unspecified)
inactive: [11] | [12] | [13] | [14] | [15] | [17] | [18]

C[C@]12CC[C@H]3[C@@H](CCC4=CC(=O)CC[C@@]43C)[C@@H]1CC[C@@H]2C(=O)CO
inactive: [6] | [7] | [8] | [9] | [10]

Nc1ccc(S(N)(=O)=O)cc1
inactive: [12] | [13] | [14] | [15] | [16] | [9] | [10]

C=C[Si](OCC)(OCC)OCC
inactive: [17] | [18]

Nc1cc([N+](=O)[O-])ccc1O
active: [17] 2.98 µM
inactive: [18]

CCCCC(CC)COC(=O)/C=C\C(=O)OCC(CC)CCCC (stereo unspecified)
inactive: [2] | [3] | [4] | [5] | [9] | [10]
